BoNT A protease = BoNT A light chain protease inhibition. inhibition, % at 10 µM. 360,000 tested, 0.17% active. multiplex microsphere protease substrate cleavage, flow cytometry
Vc quorum ag = induces V. cholerae light production without autoinducers | V. cholerae BH1578 lux reporter, luminescence, 6 h | activation, % at 18.7 µM | 350,000 tested, 0.16% active | AID 588436; in the data active = activation mostly above about 9.7%, no sharp cut-off; inconclusive = no clear call, values can overlap the other calls; inactive = mostly below about 3.7%
BJeLR lethal = BJeLR cell viability loss; BJeLR (HRASV12) viability, CellTiter-Glo ATP luminescence, 48 h; inhibition, % (no concentration beside the values); 300,000 tested, 0.17% active; in the data active = inhibition above about 50%; inconclusive = no clear call, values can overlap the other calls
BoNT-F LC inh = inhibitors of Botulinum neurotoxin F light chain protease; Multiplex microsphere protease cleavage assay, flow cytometry; inhibition, % at 10 µM; 360,000 tested, 0.22% active; AID 588497; in the data active = inhibition above about 35%, passing the limit was not always enough; inconclusive = no clear call, values can overlap the other calls
Bead autofluor = counter-screen for toxin protease inhibitors: compound fluorescence. compound autofluorescence counterscreen, microsphere flow cytometry; stronger effect = higher value. fluorescence intensity (no concentration beside the values). 360,000 tested, 3.1% active. AID 624483; in the data active = fluorescence intensity above about 16000; inconclusive = no clear call, values can overlap the other calls
Anthrax LF prot = inhibitors of Bacillus anthracis lethal factor protease; AID 588501; multiplex microsphere protease cleavage assay, LF; P15917; inhibition, % at 10 µM; 360,000 tested, 0.12% active
Target sequence (P15917 whole entry, looked up): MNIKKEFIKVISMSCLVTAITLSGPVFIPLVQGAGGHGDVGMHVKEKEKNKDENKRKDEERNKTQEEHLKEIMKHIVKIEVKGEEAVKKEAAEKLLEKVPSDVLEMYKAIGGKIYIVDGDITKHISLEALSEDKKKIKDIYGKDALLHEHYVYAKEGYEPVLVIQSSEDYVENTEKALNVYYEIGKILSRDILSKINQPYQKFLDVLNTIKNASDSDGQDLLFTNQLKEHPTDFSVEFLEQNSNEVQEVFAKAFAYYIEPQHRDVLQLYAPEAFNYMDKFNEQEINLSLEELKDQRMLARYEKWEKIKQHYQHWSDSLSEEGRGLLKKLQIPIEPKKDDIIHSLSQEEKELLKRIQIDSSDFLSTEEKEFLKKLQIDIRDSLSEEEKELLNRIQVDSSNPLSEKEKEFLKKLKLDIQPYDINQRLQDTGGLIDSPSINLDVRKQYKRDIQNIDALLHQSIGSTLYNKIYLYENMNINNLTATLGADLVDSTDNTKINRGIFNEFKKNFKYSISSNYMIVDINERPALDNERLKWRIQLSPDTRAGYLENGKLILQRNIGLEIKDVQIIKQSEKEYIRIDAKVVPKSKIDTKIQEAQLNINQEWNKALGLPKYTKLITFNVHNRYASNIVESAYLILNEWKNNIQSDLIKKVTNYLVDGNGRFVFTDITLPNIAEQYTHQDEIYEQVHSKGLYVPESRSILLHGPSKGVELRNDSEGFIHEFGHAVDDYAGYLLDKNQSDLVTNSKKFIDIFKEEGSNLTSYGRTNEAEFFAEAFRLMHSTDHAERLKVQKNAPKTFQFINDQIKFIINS
Large screens that a line does not name were inactive. Sampled rows, rich in hits. Any-hit rate of the full collection: about 3.7%. Cut-off read from the data, not from the text of the source, unless noted: active = inhibition above about 30%; inconclusive = no clear call, values can overlap the other calls; inactive = below that.

O=C1N[C@@H](Cc2ccccc2)C(=O)N1CCN1CCOCC1	BoNT A protease inconclusive, Bead autofluor 22937
O=[N+]([O-])c1cccc(C(=Nc2ccc(Cl)cc2)NO)c1	none
Cc1ccc(OCc2nc3ccccc3[nH]2)cc1	none
Cc1sc2ncnc(N/N=C/c3ccccc3O)c2c1C	BJeLR lethal 81.3
CC1=C(C(=O)N(C)C)CC(CC(=O)NC2CCCCC2)C(=O)N1Cc1ccc(F)cc1 (stereo not given)	none (no result: Vc quorum ag, BJeLR lethal)
CCCNC(=O)Cn1c(=O)/c(=C\c2ccc(-c3cccc([N+](=O)[O-])c3)o2)s/c1=C\C(=O)C(C)(C)C	BoNT A protease 33
Cc1cc(C)nc(Nc2nc(C(N)Cc3ccc(Cl)cc3)cs2)n1 (stereo not given)	none (no result: BJeLR lethal)
C[C@]12CC[C@H](O)CC1=CCC1C2CC[C@@]2(C)C1CC[C@@H]2NCc1ccccc1 (stereo not given in full)	none (no result: BJeLR lethal)
O=C(Nc1ccc(F)c(Cl)c1)c1cc(C2CCCN(S(=O)(=O)c3cccc4cccnc34)C2)on1 (stereo not given)	none (no result: BJeLR lethal)
Cn1c(SCCOc2ccc(Cl)cc2)nnc1-c1ccncc1	Bead autofluor 23566
CC(C)(C)NCC(O)COc1c(F)cc(Br)cc1F (stereo not given)	Bead autofluor 22894
Cc1nn(C)c(C)c1/C=N/NC(=O)C(C)(C)Oc1ccc(Cl)cc1	BoNT A protease inconclusive, Bead autofluor 24501
COc1ccccc1NS(=O)(=O)c1cc(C(=O)NCc2ccco2)ccc1C	Bead autofluor 17992
CCCOc1ccc(-c2nc(C#N)c(NCC3CCCO3)o2)cc1 (stereo not given)	Bead autofluor 24772
CCOC(=O)CSc1ncc(OC)c(Sc2ccc(OC)cc2)n1	Bead autofluor 20771
COc1ccc(NC(=O)CCc2ccccc2)cc1NC(=O)c1ccco1	Bead autofluor 19700
Nc1nc2ccccc2n1S(=O)(=O)c1ccccc1	none (no result: BJeLR lethal)
Cc1cc2oc(C(=O)N(Cc3ccco3)C3CCS(=O)(=O)C3)cc(=O)c2cc1Cl (stereo not given)	Bead autofluor 23579
O=C(Nc1cccc([N+](=O)[O-])c1)NC1CCCCCCC1	none (no result: BJeLR lethal)
COc1cc(C(=O)N2CCC2(C)C(=O)O)cc(OC)c1OC (stereo not given)	none (no result: BJeLR lethal)
CC1(C(=O)NS(=O)(=O)c2cccc(F)c2)CCN1C(=O)CC1CCCCC1 (stereo not given)	none (no result: BJeLR lethal)
COc1ccccc1CNS(=O)(=O)c1ccc(NC(C)=O)cc1	Bead autofluor 22915
Oc1c(C=C2N=c3ccccc3=N2)sc(=S)n1-c1ccc(F)cc1	BoNT A protease 54.1, Anthrax LF prot 34.4
CC1CCCN(C/C=C/c2ccccc2[N+](=O)[O-])C1 (stereo not given)	Bead autofluor 20230
CN(C)c1nc2n(c(=O)n1)CCS2	none
CCC(CC)C(=O)N(C)c1c(C)nc2c(OCc3ccc(F)c(F)c3)cccn12	none (no result: BJeLR lethal)
CCOC(=O)/C=C1\CC(=O)Nc2cc(C)c(C)cc2N1	Bead autofluor 20731
CC1(C)CC(=O)C=C(NNC(=O)c2cccnc2)C1	Anthrax LF prot inconclusive
COCCN(C(=O)c1csnn1)C(C(=O)NC1CCCCC1)c1cccs1 (stereo not given)	none
Cn1cnnc1SCC(=O)Nc1ccccc1	none
COc1cccc(N=Nc2ccc(O)c3ncccc23)c1	BJeLR lethal 66
Nc1c(C(=O)c2ccccc2)oc2ccc(Br)cc12	Bead autofluor 20833
Cc1nc2c(C(=O)NCc3ccco3)cnn2c(C)c1Cc1ccc(F)cc1Cl	BoNT A protease inconclusive, Bead autofluor 21933
Cc1ccccc1C(=O)N1CCC1(C)C(=O)NC(C)C (stereo not given)	none (no result: BJeLR lethal)
O=C(O)CSc1nnc(C2CC2)n1-c1ccccc1	none
O=C(NCc1ccco1)c1cc(-c2ccco2)on1	BoNT A protease inconclusive, Bead autofluor 16474
Cc1ccccc1N1C(=O)[C@@H]2Cc3ccccc3CN2C1=O	BoNT A protease inconclusive, Bead autofluor 19296
Cn1c(Cc2ccccc2)nc(=O)c2ccccc21	none (no result: BJeLR lethal)
COc1ccc(-c2nnn(CC(=O)N(C3CCCCC3)C(C)C(=O)NC3CCCC3)n2)cc1OC (stereo not given)	Bead autofluor 23408
CCOC(=O)/C=C1\CC(=O)Nc2nonc2N1	Bead autofluor 22714
NC(=O)c1cccc(-c2coc3c(C(=O)NCc4ccccc4)cccc23)c1	none (no result: BJeLR lethal)
COc1cccc(C(=O)Nc2cccc3ccccc23)c1	none
O=C(CNCCC1=CCCCC1)Nc1ccccc1N1CCCCC1	Bead autofluor 17116
Clc1ccccc1-c1nn2c(COc3ccccc3)nnc2s1	none
O=c1cnnc(N/N=C/c2ccccn2)[nH]1	BJeLR lethal 63
COC(=O)/C(C#N)=C/c1c(-c2ccccc2)nc2n1CCS2	none
Cc1cccc2c1OCC/C2=N\NC(=O)COc1ccccc1	Bead autofluor 20669
O=C(Nc1ccccc1)c1ccc(S(=O)(=O)N(CCO)CCO)cc1	none
CC1=C(C(=O)N2CCCCCC2)CC(CC(=O)NCCCCc2ccccc2)C(=O)N1CCC1=CCCCC1 (stereo not given)	none (no result: Vc quorum ag, BJeLR lethal)
O=S(=O)(c1ccc(Br)s1)N1CCN(c2ccccn2)CC1	none
Cc1ccc(S(=O)(=O)Cc2ccc(C(=O)N3CCCC3)o2)cc1	none
CCN(CC)c1ccc(O)c(C=Nc2ccc(C)c(C)c2)c1	BoNT A protease 50.4
CC(C)Nc1cc(C(F)(F)F)nc(-c2ccccn2)n1	Bead autofluor 20659
Clc1cccc(Cl)c1CO/N=C/c1c(-c2ccccc2)nc2n1CCS2	BoNT A protease inconclusive, Bead autofluor 23470
CCOC(=O)C1CCN(Cc2cnc(NC(=O)OC)s2)CC1	BoNT A protease inconclusive, BoNT-F LC inh inconclusive, Bead autofluor inconclusive, Anthrax LF prot inconclusive
CC1(C(=O)NCc2ccc(Cl)cc2)CCN1C(=O)Cc1cccs1 (stereo not given)	none (no result: BJeLR lethal)
CCCCC(=O)N(C)c1c(CC)nc2c(OCc3ccccc3C)cccn12	none (no result: BJeLR lethal)
COc1cc(C(F)(F)F)nc(-c2ccccn2)n1	none
COc1cccc(/C=C/c2ccccn2)c1O	Bead autofluor 24116
COc1cc(/C=C2\C(=N)N3N=C(C)SC3=NC2=O)cc(OC)c1OCCOc1ccccc1C	BoNT-F LC inh 55
COc1ccc(C(=O)Nc2ccc3nc(C)c(C)nc3c2)cc1	none
CCS(=O)(=O)N1CCCC(C(=O)NCCc2ccc(C)cc2)C1 (stereo not given)	none

Compound activity from PubChem BioAssay.
